From PubChem BioAssay AID1814 (Broad Institute, 2009) come the findings set out here.

The campaign covered roughly 300,000 compounds. About 22,000 (7.3%) were called active. Roughly 2% stayed inconclusive and do not appear here. Cut-off read from the data, not from the text of the source: active = activity score below about -60%; inconclusive = mostly about -28% to -61%; inactive = positive scores. The entries come from a sample that favours actives as a whole.

This experiment can be described thus: Activators working through SNCA 5'UTR binding (MLPCN) (AID 1814). Particulars: alpha-synuclein 5'UTR reporter, activators screen; stronger effect = lower value; tested at 7.5 µM.
As for `CN1CCN(NC(=O)Nc2ccc(Br)cc2)CC1`, the activity score is -64.9% (active). Consider `c1ccc(CSc2nnc(-c3ccco3)n2Cc2ccccc2)cc1`, for which the activity score was -126% (active). `COc1ccc(CCc2nc(-c3cccs3)no2)cc1`: the activity score was -148% (active). The value for `N/C(=N\OC(=O)CC1CCCCC1)c1ccccc1` was -116% (active). Consider `CN(Cc1ccccc1)C(=O)CSc1nc2ccccc2[nH]1`, for which the activity score is -93.7% (active). With `Cn1c(=O)n(C)c2cc(C(=O)Nc3ccc(Br)cc3)ccc21`, the activity score was -80.7% (active).

`O=C(Nc1ccc2oc(-c3ccc4ccccc4c3)nc2c1)c1cccs1`: the activity score was -233% (active). Take `COc1ccccc1-c1cnn2c(N3CCOCC3)cc(C)nc12`: the activity score was -164% (active).

As for `Cc1ccc(-c2csc(NC(=O)Cc3cccs3)n2)cc1C`, the activity score is -200% (active). In the case of `Cc1ccn2cc(-c3nonc3C)cc2c1`, the activity score is -128% (active). `COc1ccc(-c2nc3n(c2Br)CCC3)cc1`: the activity score was -122% (active). On to `COc1cccc(C(=O)Nc2ccc(N3CCCC3)cc2)c1`, for which the activity score was -189% (active). The value for `Cc1ccc(NC(=O)NC(=O)c2ccccc2)cc1F` was -128% (active); that for `O=[N+]([O-])c1cccc(/C=N/Nc2ncc(Br)cn2)c1` was -194% (active). On to `COc1ccc2c(c1)O/C(=C\c1ccccc1O)C2=O`, for which the activity score was -94.2% (active).

In the case of `COc1cccc(NCCC(=O)c2cccc([N+](=O)[O-])c2)c1`, the activity score is -115% (active). The value for `COc1ccccc1N1CCN(C(=O)CSc2ncnc3c2cnn3-c2ccc(C)c(C)c2)CC1` was -144% (active); that for `O=C(COc1ccccc1)Nc1nonc1NC(=O)COc1ccccc1` was -62.2% (active). In the case of `N=c1c2c3c(sc2nc2n1CCCCC2)CCCC3`, the activity score was -89.5% (active). The value for `CN(c1ccc(O)cc1)c1nc(-c2cccnc2)cs1` was -137% (active). In the case of `Cc1ccc(OCc2nc3ccccc3n2C)cc1`, the activity score was -109% (active). For `Cc1cc2oc3ccc(NCCC4CCCN4C)cc3c(=O)c2cc1C` (stereo not drawn), the activity score was -102% (active).

As for `COc1ccc(N=C(C)c2sc3ccccc3c2O)cc1`, the activity score was -125% (active). Take `O=C(/C=C/c1ccc(Cl)cc1)Nc1ccc(Br)cn1`: the activity score was -62.5% (active). Regarding `CN(C(=O)CSc1nncc2ccccc12)C1CCCCC1`, the activity score was -107% (active).

Turning to `O=C(Nc1nc2ccccc2s1)c1ccc2c(c1)OCO2`, the activity score was 53.7% (inactive). The value for `Nc1ccc(N=Nc2ccccc2Cl)c(N)n1` was -165% (active); that for `COc1ccc(C(=O)Nc2ccc3c(c2)OCO3)cc1OC` was -100% (active). The value for `O=C(c1ccc(CSc2ccccc2)cc1)N1CCCCCC1` was -99.5% (active); that for `COCCNC(=O)c1ccc2nc(Cc3ccc(OC)c(OC)c3)oc2c1` was -80.1% (active); that for `O=C(CC1CCCCC1)NCc1ccccc1` was -86.3% (active). The value for `Cc1ccc(C(=O)Nc2ccc3c(c2)OCO3)cc1S(=O)(=O)N1CCCCC1` was -66.6% (active); that for `O=C1c2ccccc2C(=O)N1CCOc1ccc(F)cc1` was -91.2% (active). Take `O=C(Nc1ccccc1)c1ccccc1NC(=O)C(F)(F)F`: the activity score was -85.9% (active). The value for `CC[n+]1cc(C)ccc1/C=C/c1ccc(N(C)C)cc1` was 90.6% (inactive). The value for `CCSc1nnc(-c2cc3c(s2)-c2ccccc2CC3)o1` was -102% (active); that for `Cc1ccnc2nc(C(=O)Nc3nnc(-c4ccccc4)o3)nn12` was -72% (active). The value for `COC(=O)c1cn(CC(=O)NCc2cccs2)c2ccccc12` was -111% (active); that for `FC(F)(F)c1ccnc(Oc2ccc(C3=NCCS3)cc2)c1` was -169% (active); that for `Fc1ccc(COc2ccc(-c3nnco3)cc2)cc1` was -126% (active).

`O=C(CSc1nnnn1C1CCCC1)N1CCCCC1`: the activity score was -88% (active). The value for `Cc1ccnc(NC(=O)CCNS(=O)(=O)c2ccc(C)c(C)c2)c1` was -87.9% (active); that for `CCOc1ccc2c(c1)C(c1ccc(C)cc1)=NNC(c1ccc(C)cc1)=N2` was -63.3% (active); that for `CC(=O)Nc1ccc(NC(=O)COc2ccc(S(=O)(=O)NC(C)c3ccccc3)cc2)cc1` (stereo not drawn) was -147% (active). The value for `Cc1nn(-c2ccccc2)c(C)c1NC(=O)CCl` was -101% (active).

Consider `COc1ccc(C(=O)CCc2ccccc2O)c(OC)c1`, for which the activity score is -128% (active). The value for `CC(C)c1ccc(/C=C2\NC(=O)NC2=O)cc1` was -66.1% (active). On to `CCN(CC)C(=O)CSc1nc2ccccc2o1`, for which the activity score was -63.8% (active). With `COc1ccccc1-c1nnc(NC(=O)c2ccc3ncsc3c2)o1`, the activity score is -132% (active). For the molecule `Cc1c(NC(=O)c2cc(-c3ccc(Cl)s3)nc3ccccc23)c(=O)n(-c2ccccc2)n1C`, the activity score was -105% (active). Take `FC(F)Oc1ccc(NC(=S)NCc2ccco2)cc1Cl`: the activity score is -62.2% (active). As for `CSc1ccccc1-c1nnc(-c2ccc(Cl)cc2)o1`, the activity score is -146% (active).

`O=C(Nc1ccc(C2CC2(Cl)Cl)cc1)c1cccc([N+](=O)[O-])c1` (stereo not drawn): the activity score is -92.3% (active). Consider `Nn1c(SCc2ccccc2)nnc1C1CCCCC1`, for which the activity score was -110% (active). In the case of `Cc1cccc(NC(=O)NC(=S)NC(=O)c2ccccc2)c1`, the activity score was -62.7% (active). The value for `C=CCNC(=O)/C=C/c1ccc(C(C)C)cc1` was -129% (active). As to `CSc1cccc(NC(=S)N(C(C)C)C(C)c2ccccn2)c1` (stereo not drawn), the activity score is -66.1% (active). The value for `Cc1ccc(S(=O)(=O)/N=C(/Nc2ccccn2)c2ccc(Cl)cc2)cc1` was -118% (active).

With `Oc1oc(-c2ccccc2Br)nc1/C=N/c1ccccn1`, the activity score was -124% (active). Take `COc1ccc2nc(SCc3ccccc3)nc(C)c2c1`: the activity score was -70.7% (active). The value for `O=C(Nc1ccccc1)Nc1nc2ccccc2s1` was -64.8% (active); that for `CN1CCN(/N=C/c2ccc(-c3ccc([N+](=O)[O-])cc3)o2)CC1` was -128% (active); that for `COc1cc(/C=C(\C#N)c2nc3ccccc3[nH]2)ccc1O` was -152% (active). The value for `COc1cc(/C=C(\C#N)c2nc3c(s2)CC(C)CC3)ccc1O` (stereo not drawn) was -208% (active). As for `O=C(Nc1ccc(N2CCOCC2)cc1)c1ccc2c(c1)OCO2`, the activity score was -121% (active). The value for `Cn1c(CCCOc2ccc(Cl)cc2Cl)n[nH]c1=S` was -63.6% (active); that for `O=C(NNC(=O)c1cc2c(s1)CCCC2)c1ccccc1` was -80.5% (active). The value for `CC(C)c1cc(C(N)=O)c(NC(=O)c2cccc(COc3ccc(Br)cc3)c2)s1` was -194% (active).
